According to PubChem BioAssay (EPA / NIEHS):
Records with an inconclusive call do not appear. Calls of active or inactive are those of the source. Rule for the calls, unless noted: active = hit-call score of the fitted dose curve at least 0.9, where 1 is the maximum; inconclusive = response in the unintended direction; inactive = score below 0.9.

Key:
[1] = target: Retinoic acid receptor alpha (Homo sapiens) (UniProt P10276); experiment: ATG_DR5_RAR_CIS: Attagene CIS-FACTORIAL HepG2 Assay for human Retinoic Acid Receptor Alpha (RARE), DR5 submotif (AID 2282934; active = hit-call score of the fitted dose curve at least 0.9, where 1 is the maximum; inactive = score below 0.9); conditions: HepG2 Attagene cis-factorial RARE DR5 reporter, mRNA; actives raise or lower the signal
Procedure, shortened: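 HepG2, transient cis-reporter transfection, 24 h exposure. mRNA readout: RT-PCR, FAM label, HpaI cut, capillary electrophoresis. DMSO baseline, gain/loss fitting.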

[2] = ATG_M_19_CIS: Attagene CIS-FACTORIAL HepG2 Assay for M19 Transcription Factor (Internal Marker) (AID 2282939; active = hit-call score of the fitted dose curve at least 0.9, where 1 is the maximum; inactive = score below 0.9); conditions: HepG2 Attagene CIS-FACTORIAL M19 internal marker reporter; actives raise or lower the signal
Procedure, shortened: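 HepG2, MRTU transient transfection, 24 h dosing. Total RNA → RT-PCR → 6-FAM primer extension → HpaI digest → CE fluorescence. Bidirectional curve fit, DMSO negative control.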

[3] = target: Hepatocyte nuclear factor 3-beta (Homo sapiens) (UniProt Q9Y261); experiment: ATG_FoxA2_CIS: Attagene CIS-FACTORIAL HepG2 Assay for human Forkhead box A2 (FOXA2) (AID 2282942; active = hit-call score of the fitted dose curve at least 0.9, where 1 is the maximum; inactive = score below 0.9); conditions: HepG2 cis-reporter transcription factor activity, 24 h; actives raise or lower the signal
Procedure, shortened: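 HepG2 transiently transfected with a multiplexed cis-promoter reporter library read endogenous FOXA2 activity. After 24 h compound exposure, reporter mRNA was quantified by RT-PCR, HpaI digestion and capillary electrophoresis. Bidirectional fit against DMSO.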

[4] = ATG_PBREM_CIS: Attagene CIS-FACTORIAL HepG2 Assay for human Phenobarbital-responsive Enhancer Module (PBREM) (AID 2282955; active = hit-call score of the fitted dose curve at least 0.9, where 1 is the maximum; inactive = score below 0.9); conditions: HepG2 PBREM cis-reporter, Attagene multiplexed transcription; actives raise or lower the signal
Procedure, shortened: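 HepG2 cells transiently transfected with multiple cis-regulated reporter units measure endogenous transcription factor activity; 24 h compound exposure. Reporter mRNA quantified by RT-PCR, fluorescent labelling, HpaI digestion and capillary electrophoresis; bidirectional fit versus DMSO.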

[5] = ATG_PXRE_CIS: Attagene CIS-FACTORIAL HepG2 Assay for human Pregnane X Receptor Element (PXRE) (AID 2282957; active = hit-call score of the fitted dose curve at least 0.9, where 1 is the maximum; inactive = score below 0.9); conditions: HepG2 Attagene CIS-FACTORIAL PXRE reporter, mRNA; actives raise or lower the signal
Procedure, shortened: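 Transfect HepG2 with MRTUs (cis promoter elements); dose chemical, incubate 24 h; isolate RNA, RT with oligo(dT), PCR, 6-FAM label, HpaI cut, CE. Gain/loss fit vs DMSO.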

[6] = ATG_RORE_CIS: Attagene CIS-FACTORIAL HepG2 Assay for human RAR-related Orphan Receptor Element (RORE) (AID 2282959; active = hit-call score of the fitted dose curve at least 0.9, where 1 is the maximum; inactive = score below 0.9); conditions: HepG2 Attagene cis-factorial RORE reporter, mRNA; actives raise or lower the signal
Procedure, shortened: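 HepG2 cells carrying transiently transfected cis-regulated reporter units; RORE-driven reporter mRNA quantified 24 h post-dosing by RT-PCR, 6-FAM primer extension, HpaI digestion and capillary electrophoresis. Bidirectional fit versus DMSO.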

[7] = target: Hepatocyte nuclear factor 4-alpha (Homo sapiens) (UniProt P41235); experiment: ATG_HNF4a_TRANS: Attagene TRANS-FACTORIAL HepG2 Assay for human Hepatocyte Nuclear Factor 4 alpha (HNF4a) (AID 2282982); conditions: HepG2 HNF4a transactivation reporter, mRNA readout
Procedure, shortened: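 Transfected HepG2 reporter cells are dosed for 24 h; reporter RNA is reverse-transcribed, amplified, fluorescently labelled and HpaI-digested before CE sizing. Positive-direction fit against DMSO.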

[8] = ATG_M_32_TRANS: Attagene TRANS-FACTORIAL HepG2 Assay for M32 Transcription Factor (Internal Marker) (AID 2282984); conditions: HepG2 Attagene TRANS M32 internal marker reporter;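 note: transcript level of a background control reporter unit measured by RT-PCR and capillary electrophoresis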
Procedure, shortened: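 Using transiently transfected HepG2 cells exposed to test chemicals for 24 h, reporter transcripts are converted to labelled cDNA fragments and quantified by capillary electrophoresis. DMSO defines the activity baseline.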

[9] = target: human Peroxisome Proliferator-activated Receptor alpha (PPARa), PPARA (gene 5465) (UniProt Q07869); experiment: ATG_PPARa_TRANS: Attagene TRANS-FACTORIAL HepG2 Assay for human Peroxisome Proliferator-activated Receptor alpha (PPARa) (AID 2283001);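 for AC50: potency for gain of reporter signal over DMSO so agonist or activator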
Procedure, shortened: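 Reporter transcripts from GAL4-UAS units in transfected HepG2 were quantified 24 h after dosing. Detection used reverse transcription, PCR, fluorescent primer extension and capillary electrophoresis, with DMSO as baseline.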

[10] = target: Retinoic acid receptor RXR-alpha (Homo sapiens) (UniProt P19793); experiment: ATG_RXRa_TRANS: Attagene TRANS-FACTORIAL HepG2 Assay for human Retinoid X Receptor alpha (RXRa) (AID 2283012)
Procedure, shortened: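 Cells (HepG2) carried transiently transfected GAL4-responsive reporter units. Following a 24 h chemical incubation, reporter mRNA induction was read via RT-PCR fragment analysis; DMSO served as negative control and baseline.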

[11] = target: human Retinoid X Receptor beta (RXRb), RXRB (gene 6257) (UniProt P28702); experiment: ATG_RXRb_TRANS: Attagene TRANS-FACTORIAL HepG2 Assay for human Retinoid X Receptor beta (RXRb) (AID 2283013)
Procedure, shortened: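 Multiplexed TRANS reporter assay in HepG2; 24 h dosing; reporter mRNA by RT-PCR/CE fluorescence; gain-of-signal relative to DMSO.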

[12] = TOX21_p53_BLA_p2_viability: Viability Assessment in the Tox21 HCT-116 p53 Agonism Beta-lactamase Assay, Phase 2 (AID 2283591);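 note: compound exposure lasted 16 h at 37 °C; actives lower the ATP signal meaning cytotoxicity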
Procedure, shortened: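 Cytotoxicity readout: CellTiter-Glo ATP luminescence, 30 min at room temperature, after the beta-lactamase read. Cells were HCT116 exposed 16 h at 37C to compounds pin-transferred at 217-fold dilution from DMSO stocks.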

[13] = TOX21_p53_BLA_p3_viability: Viability Assessment in the Tox21 HCT-116 p53 Agonism Beta-lactamase Assay, Phase 3 (AID 2283593);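 note: cells exposed to compound for 16 h before reading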
Procedure, shortened: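 Cellular ATP was quantified by CellTiter-Glo luminescence, read after 30 min at room temperature. Beforehand, HCT116 cells (4000/well) received compound 5 h post-seeding, 217-fold diluted from DMSO, then incubated 16 h at 37C.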

[14] = target: Cellular tumor antigen p53 (Homo sapiens) (UniProt P04637); experiment: TOX21_p53_BLA_p5_ratio: Tox21 HCT-116 p53 Agonism Beta-lactamase Assay, Ratio, Phase 5 (AID 2283599)
Procedure, shortened: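 Beta-lactamase reporter ratio (blue 460 nm over green 530 nm, 405 nm excitation) after 2 h CCF4-AM loading, in HCT-116 cells exposed 16 h at 37 C to compounds pinned at 217-fold dilution. Increases relative to DMSO baseline scored.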

[15] = TOX21_p53_BLA_p5_viability: Viability Assessment in the Tox21 HCT-116 p53 Agonism Beta-lactamase Assay, Phase 5 (AID 2283600)
Procedure, shortened: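 4000 cells/well; 5 h pre-incubation; DMSO compounds pin-transferred, 217-fold dilution; 16 h, 37C/5% CO2; CCF4-AM 2 h RT; CellTiter-Glo 30 min RT; luminescence.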

[16] = target: Cellular tumor antigen p53 (Homo sapiens) (UniProt P04637); experiment: TOX21_p53_BLA_p4_ratio: Tox21 HCT-116 p53 Agonism Beta-lactamase Assay, Ratio, Phase 4 (AID 2283601)
Procedure, shortened: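 Signal is the blue/green (460nm/530nm) ratio of cleaved versus uncleaved CCF4-AM substrate, read after 2 h substrate loading. Cells were HCT116 carrying the p53-responsive beta-lactamase reporter, dosed 16 h at 37C, 5% CO2; CellTiter-Glo measured in parallel.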

[17] = ATG_M_32_CIS: Attagene CIS-FACTORIAL HepG2 Assay for M32 Transcription Factor (Internal Marker) (AID 2282949; active = hit-call score of the fitted dose curve at least 0.9, where 1 is the maximum; inactive = score below 0.9;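 note: background control marker of the multiplexed CIS panel rather than a real target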); conditions: HepG2 Attagene cis-factorial M32 reporter, mRNA; actives raise or lower the signal
Procedure, shortened: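 Following 24 h chemical exposure of HepG2 cells transiently expressing cis-promoter reporter constructs, reporter transcript levels were determined by RT-PCR with fluorescent labelling and capillary electrophoresis, then fitted bidirectionally against DMSO.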

[18] = ATG_Sox_CIS: Attagene CIS-FACTORIAL HepG2 Assay for human SRY-box transcription factor (SOX) (AID 2282960; active = hit-call score of the fitted dose curve at least 0.9, where 1 is the maximum; inactive = score below 0.9); conditions: HepG2 Attagene cis-factorial SOX reporter, mRNA; actives raise or lower the signal
Procedure, shortened: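 HepG2 cells transiently transfected with multiple cis-regulated reporter units, then dosed for 24 h. Reporter mRNA quantified by RT-PCR, fluorescent labelling, HpaI digestion and capillary electrophoresis; bidirectional fit versus DMSO.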

[19] = target: Cellular tumor antigen p53 (Homo sapiens) (UniProt P04637); experiment: TOX21_p53_BLA_p2_ratio: Tox21 HCT-116 p53 Agonism Beta-lactamase Assay, Ratio, Phase 2 (AID 2283592)
Procedure, shortened: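 HCT116 p53-bla; 4000 cells/well; 5 h pre-incubation; cpd in DMSO, 217-fold dilution; 16 h 37C/5% CO2; CCF4-AM 2 h RT; Ex 405, Em 460/530 ratio; DMSO = baseline; positive fitting direction.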

[20] = target: Cellular tumor antigen p53 (Homo sapiens) (UniProt P04637); experiment: TOX21_p53_BLA_p3_ratio: Tox21 HCT-116 p53 Agonism Beta-lactamase Assay, Ratio, Phase 3 (AID 2283596)
Procedure, shortened: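 HCT116 p53-bla cells (4000/well) given compound in DMSO (217-fold dilution) after 5 h, incubated 16 h at 37C. CCF4-AM substrate 2 h at room temperature; 460/530 nm emission ratio, gain fitted against DMSO.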

Measured: AC50

Cellular tumor antigen p53 (Homo sapiens), sequence (P04637 whole entry, looked up): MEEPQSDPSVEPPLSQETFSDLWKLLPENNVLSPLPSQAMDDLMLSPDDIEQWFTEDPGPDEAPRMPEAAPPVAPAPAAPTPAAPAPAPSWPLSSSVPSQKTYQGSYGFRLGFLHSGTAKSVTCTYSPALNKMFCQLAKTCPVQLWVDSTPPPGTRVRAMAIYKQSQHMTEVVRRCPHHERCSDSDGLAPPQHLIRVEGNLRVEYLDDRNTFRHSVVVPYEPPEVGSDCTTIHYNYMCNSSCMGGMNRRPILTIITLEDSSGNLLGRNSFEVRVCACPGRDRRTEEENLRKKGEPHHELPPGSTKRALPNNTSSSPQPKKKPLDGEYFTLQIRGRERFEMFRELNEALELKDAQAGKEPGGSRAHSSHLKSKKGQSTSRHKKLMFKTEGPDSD
Retinoic acid receptor alpha (Homo sapiens), sequence (P10276 whole entry, looked up): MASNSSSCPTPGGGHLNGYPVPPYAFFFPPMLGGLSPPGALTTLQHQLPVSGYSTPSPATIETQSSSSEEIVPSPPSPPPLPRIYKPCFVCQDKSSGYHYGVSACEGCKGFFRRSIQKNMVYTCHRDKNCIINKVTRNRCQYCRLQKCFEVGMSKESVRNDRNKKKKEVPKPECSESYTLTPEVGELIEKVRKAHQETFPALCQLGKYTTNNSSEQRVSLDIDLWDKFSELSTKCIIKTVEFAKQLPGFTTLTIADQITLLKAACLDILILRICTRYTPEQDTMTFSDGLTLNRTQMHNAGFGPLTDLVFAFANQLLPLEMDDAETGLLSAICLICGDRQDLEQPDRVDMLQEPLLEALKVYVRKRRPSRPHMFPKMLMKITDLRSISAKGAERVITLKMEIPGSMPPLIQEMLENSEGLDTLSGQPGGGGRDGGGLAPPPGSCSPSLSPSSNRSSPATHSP
human Retinoid X Receptor beta (RXRb), RXRB (gene 6257), sequence (P28702 whole entry, looked up): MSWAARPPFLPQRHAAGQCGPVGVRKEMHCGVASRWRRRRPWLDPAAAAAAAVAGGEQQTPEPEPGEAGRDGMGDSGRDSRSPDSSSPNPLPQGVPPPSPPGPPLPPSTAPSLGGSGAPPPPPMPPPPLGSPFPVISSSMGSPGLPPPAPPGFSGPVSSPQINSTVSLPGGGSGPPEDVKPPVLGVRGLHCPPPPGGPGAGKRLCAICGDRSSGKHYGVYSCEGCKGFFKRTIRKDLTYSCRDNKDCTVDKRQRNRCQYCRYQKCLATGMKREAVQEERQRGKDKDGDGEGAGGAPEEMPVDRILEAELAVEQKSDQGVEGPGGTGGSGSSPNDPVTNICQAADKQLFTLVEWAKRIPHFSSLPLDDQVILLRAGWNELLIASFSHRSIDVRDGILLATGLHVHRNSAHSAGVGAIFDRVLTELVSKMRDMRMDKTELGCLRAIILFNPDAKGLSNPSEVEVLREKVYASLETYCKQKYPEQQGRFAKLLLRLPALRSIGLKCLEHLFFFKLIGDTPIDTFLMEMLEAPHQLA
Hepatocyte nuclear factor 4-alpha (Homo sapiens), sequence (P41235 whole entry, looked up): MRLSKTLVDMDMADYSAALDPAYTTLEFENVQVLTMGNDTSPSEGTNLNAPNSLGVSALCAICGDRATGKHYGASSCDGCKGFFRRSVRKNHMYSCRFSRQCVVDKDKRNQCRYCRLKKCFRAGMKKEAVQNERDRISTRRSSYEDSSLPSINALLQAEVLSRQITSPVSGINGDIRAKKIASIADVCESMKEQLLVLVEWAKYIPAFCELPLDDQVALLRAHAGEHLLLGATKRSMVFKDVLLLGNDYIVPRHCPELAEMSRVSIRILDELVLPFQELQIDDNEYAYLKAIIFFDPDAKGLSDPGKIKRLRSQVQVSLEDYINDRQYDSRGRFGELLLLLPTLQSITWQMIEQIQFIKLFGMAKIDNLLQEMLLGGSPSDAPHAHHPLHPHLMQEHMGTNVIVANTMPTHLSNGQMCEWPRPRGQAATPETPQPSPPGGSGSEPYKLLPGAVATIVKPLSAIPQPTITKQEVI
Hepatocyte nuclear factor 3-beta (Homo sapiens), sequence (Q9Y261 whole entry, looked up): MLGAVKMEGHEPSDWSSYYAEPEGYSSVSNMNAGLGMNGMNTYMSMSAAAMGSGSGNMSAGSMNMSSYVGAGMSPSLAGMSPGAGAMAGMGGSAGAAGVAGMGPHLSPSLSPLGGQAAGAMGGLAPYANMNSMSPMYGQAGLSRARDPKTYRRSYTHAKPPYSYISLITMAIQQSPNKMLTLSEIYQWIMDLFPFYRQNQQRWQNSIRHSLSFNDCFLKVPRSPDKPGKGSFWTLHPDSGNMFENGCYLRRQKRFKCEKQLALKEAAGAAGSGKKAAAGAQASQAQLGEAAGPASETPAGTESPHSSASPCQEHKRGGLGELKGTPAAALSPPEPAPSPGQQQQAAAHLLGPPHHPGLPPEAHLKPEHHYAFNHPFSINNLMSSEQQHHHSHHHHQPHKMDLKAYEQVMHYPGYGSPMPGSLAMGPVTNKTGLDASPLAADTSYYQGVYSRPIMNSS
human Peroxisome Proliferator-activated Receptor alpha (PPARa), PPARA (gene 5465), sequence (Q07869 whole entry, looked up, the tested form may be a part): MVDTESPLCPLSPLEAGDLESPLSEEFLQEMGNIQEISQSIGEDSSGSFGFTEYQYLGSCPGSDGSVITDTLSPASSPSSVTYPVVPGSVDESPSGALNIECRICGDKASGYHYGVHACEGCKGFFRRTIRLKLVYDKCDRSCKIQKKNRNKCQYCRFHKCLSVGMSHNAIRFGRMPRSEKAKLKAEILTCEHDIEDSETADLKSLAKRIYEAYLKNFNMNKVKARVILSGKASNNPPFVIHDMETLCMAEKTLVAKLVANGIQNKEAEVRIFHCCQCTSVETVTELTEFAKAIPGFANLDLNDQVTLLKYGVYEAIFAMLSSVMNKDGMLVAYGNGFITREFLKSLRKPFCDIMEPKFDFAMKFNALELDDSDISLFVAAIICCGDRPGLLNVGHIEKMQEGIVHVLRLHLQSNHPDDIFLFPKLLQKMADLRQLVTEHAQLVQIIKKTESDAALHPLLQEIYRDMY
Retinoic acid receptor RXR-alpha (Homo sapiens), sequence (P19793 whole entry, looked up, the tested form may be a part): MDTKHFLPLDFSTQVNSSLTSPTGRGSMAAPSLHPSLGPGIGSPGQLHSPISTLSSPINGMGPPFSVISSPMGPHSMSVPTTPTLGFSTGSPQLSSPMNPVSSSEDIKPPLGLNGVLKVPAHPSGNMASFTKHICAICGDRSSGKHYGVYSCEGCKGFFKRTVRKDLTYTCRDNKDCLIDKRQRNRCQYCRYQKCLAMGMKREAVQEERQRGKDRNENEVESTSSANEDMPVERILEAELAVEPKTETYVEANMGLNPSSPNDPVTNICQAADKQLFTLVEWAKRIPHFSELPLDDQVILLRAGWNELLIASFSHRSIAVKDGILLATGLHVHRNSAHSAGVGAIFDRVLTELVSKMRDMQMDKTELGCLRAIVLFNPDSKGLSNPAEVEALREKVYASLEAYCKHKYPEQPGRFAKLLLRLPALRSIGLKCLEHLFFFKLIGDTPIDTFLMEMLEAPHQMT

C=C(C)C(=O)OCC1CCCO1 (centres undefined)
not listed: [17] | [18] | [19] | [20]
inactive: all other assays above

CCCC(=O)OC
inactive: [1] | [2] | [3] | [17] | [5] | [18] | [9] | [19] | [13] | [20] | [14]

Cc1ccccc1S(=O)(=O)O
inactive: [1] | [2] | [6] | [7] | [9] | [10] | [12] | [13] | [15] | [16]
active: [5] 70.6 µM

CC(=O)Nc1c(I)c(NC(C)=O)c(I)c(C(=O)O)c1I
inactive: [1] | [3] | [17] | [5] | [18] | [7]

NC(=O)c1ccc(N)cc1
not listed: [8] | [9] | [10] | [13] | [14] | [20]
inactive: all other assays above

C[C@H]1C[C@H]2[C@@H]3CCC4=CC(=O)C=C[C@]4(C)[C@@]3(F)[C@@H](O)C[C@]2(C)[C@@]1(O)C(=O)CO
active: [5] 9.62 µM
not listed: [1] | [6] | [7] | [8] | [14]
inactive: all other assays above

CO[Si](CCCNCCN)(OC)OC
inactive: [1] | [18] | [7] | [8] | [9]

CN(C)c1ccc(C(c2ccccc2)c2ccc(N(C)C)cc2)cc1
active: [5] 3.06 µM
not listed: [1] | [9] | [18]
inactive: all other assays above

C=CN1CCCCCC1=O
not listed: [1] | [4] | [7] | [8] | [13] | [15] | [17]
inactive: all other assays above

OCCc1ccccn1
not listed: [1] | [5] | [8] | [9] | [11] | [13] | [14] | [17]
inactive: all other assays above

CC(C)(Oc1ccc(Cl)cc1)C(=O)O
active: [9] 29.8 µM
not listed: [1]
inactive: all other assays above
